Assay [1] is described as follows: qHTS drug screen for cell cycle checkpoint inhibitors in PARPi-resistant BRCA-mutant ovarian cancer cell lines. (AID 1963452; calls by dose curve). The conditions noted are these: PEO1/OlaR viability, CellTiter-Glo luminescence, 96 h, stronger effect = lower value. In outline: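 PEO1, PEO4 and PEO1/OlaR ovarian cancer cells, 600 per well, exposed 96 h at 37C to a dilution series. Viability read by CellTiter-Glo luminescence, normalized to DMSO and empty wells; activity summarized as Z-AUC.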
(In general: In qHTS, concentration-response curves come from the screen itself.)

Assay [2] is described as follows: qHTS for identification of novel therapeutic agents for treatment of microphthalmiaassociated transcription factor (MiT) renal cell carcinoma (RCC) (AID 1963991). The conditions noted are these: CellTiter-Glo, 48 h, stronger effect = lower value. In outline:
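Viability of three TFE3-fusion renal carcinoma lines measured by CellTiter-Glo after 48 h treatment with each of 1912 compounds at 11 concentrations. Responses scaled between DMSO (100%) and empty wells (0%) before curve fitting.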

A short description of assay [3]: qHTS profiling for inhibitors of Plasmodium falciparum proliferation (AID 504749). Also: nearly all actives have a fitted effect of over 60% in size. Also: potency is read from the fitted curve at half-maximal effect.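 As to activity, negative = inhibition: 0% = DMSO vehicle and full inhibition = artemisinin control.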 The conditions noted are these: P. falciparum in erythrocytes, SYBR Green DNA, 72 h. Summed up:
(§1)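 Infected RBCs, 0.3% parasitemia/2.5% Hct final; cpd 72 h, 37 C, 5% CO2; lysis buffer with saponin/triton/SYBR Green I, o/n RT dark; FI 485/535; norm. to artemisinin (0.29 uM) and DMSO.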

The test system of the next assay is 3D7. Described as above. The conditions noted are these: P. falciparum in erythrocytes, SYBR Green DNA, 72 h; series mostly up to 28.7 µM. In outline:
as §1

The subject of the next assay is 7G8. Described as above. The conditions noted are these: P. falciparum in erythrocytes, SYBR Green DNA, 72 h; series mostly up to 28.7 µM. In outline: as §1
For another assay, the system named is AA1029. The assay is described as above. The conditions noted are these: P. falciparum in erythrocytes, SYBR Green DNA, 72 h; series mostly up to 28.7 µM. Summed up:
as §1

A further assay has as its system AS120. The description is as above. The conditions noted are these: P. falciparum in erythrocytes, SYBR Green DNA, 72 h; series mostly up to 28.7 µM. Summed up:
as §1

The subject of another assay is ATS189. The description is as above. The conditions noted are these: P. falciparum in erythrocytes, SYBR Green DNA, 72 h; series mostly up to 28.7 µM. Summed up: as §1
A further assay relates to ATS95. Described as above. The conditions noted are these: P. falciparum in erythrocytes, SYBR Green DNA, 72 h; series mostly up to 28.7 µM. Summed up: as §1
The subject of a further assay is C2A. The assay is described as above. The conditions noted are these: P. falciparum in erythrocytes, SYBR Green DNA, 72 h; series mostly up to 28.7 µM. Summed up: as §1
A further assay deals with CP185. The assay is described as above. The conditions noted are these: P. falciparum in erythrocytes, SYBR Green DNA, 72 h; series mostly up to 28.7 µM. Summed up: as §1
For the next assay, the system named is CP191. The assay is described as above. The conditions noted are these: P. falciparum in erythrocytes, SYBR Green DNA, 72 h; series mostly up to 28.7 µM. Summed up:
as §1

The subject of the next assay is CP192. The assay is described as above. The conditions noted are these: P. falciparum in erythrocytes, SYBR Green DNA, 72 h; series mostly up to 28.7 µM. In outline: as §1
A further assay relates to CP194. The assay is described as above. The conditions noted are these: P. falciparum in erythrocytes, SYBR Green DNA, 72 h; series mostly up to 28.7 µM. In outline: as §1
For another assay, the system named is CP201. Described as above. The conditions noted are these: P. falciparum in erythrocytes, SYBR Green DNA, 72 h; series mostly up to 28.7 µM. In outline:
as §1

Where [4] appears, read: measured here: PEO1 parental Z-AUC.
Setting [5] is: TFE3-RCC UOK109 viability, measured here: UOK109 Z-AUC.
Setting [6] is: TFE3-RCC viability, measured here: UOK124 Z-AUC.
Setting [7] is: TFE3-RCC viability, measured here: UOK145 Z-AUC.
[8] abbreviates: at 28.7 µM (top of the series), parasite line A.
The mark [9] stands for this setting: at 28.7 µM (top of the series), parasite line B.
[10] abbreviates: at 12.8 µM (top of the series), parasite line A.

Structures are written as SMILES. Records with an inconclusive call do not appear. The source made the active and inactive calls. Unless noted, calls follow the shape of the dose curve; as a rule, active = well fitted inhibition curve with a large enough effect; inconclusive = small, poorly fitted or top-dose-only effect; inactive = flat fitted curve, though single readings scatter.

On to `O=NN(CCCl)C(=O)NCCCl`, for which the values for the Z-AUC in assay [1], in [1] (setting [4]) and in [1] (measured here: PEO4 Z-AUC) were 0.732 (inactive), 0.83 and 0.781, respectively. The z-score in assay [2] (setting [5]) is -0.0741; in [2] (setting [6]), 1.48; in assay [2] (setting [7]), -0.0256. The activity, negative = inhibition in assay [3] (setting [8]) was -1.48% (inactive); in assay [3] (setting [9]) it was 4.82% (inactive). The Potency result in the assay with 3D7, with 7G8, in the assay with AA1029, in the assay with AS120, in the assay on ATS189 and with ATS95 was “inactive” in each case. The Potency entry in the assay with C2A, with CP185, with CP191, in the assay with CP192 and in the assay on CP194 was “inactive” in each case. Also, the compound was classed as inactive with CP201.

Regarding `CCOC(=O)N1CCC(=C2c3ccc(Cl)cc3CCc3cccnc32)CC1`, the activity, negative = inhibition in assay [3] (setting [9]) is -13.3% (inactive). For the same compound, the Potency was 12.6 µM (active) in [3] (parasite line A), 2.24 µM (active) in the assay with 7G8 and 1.78 µM (active) in the assay with AS120. The Potency entry with ATS189 and in the assay with C2A was “inactive” in each case.

Consider `Cc1ccc(N(CC2=NCCN2)c2cccc(O)c2)cc1`, for which the Z-AUC was 1.67 (inactive) in assay [1], 1.44 in assay [1] (setting [4]) and 1.79 in assay [1] (measured here: PEO4 Z-AUC). Moreover, the activity, negative = inhibition in assay [3] (setting [8]) is -3.3% (inactive); in assay [3] (setting [9]), -5.03% (inactive). Besides, the Potency entry with 3D7, with 7G8, in the assay with AA1029, in the assay on AS120, in the assay on ATS189 and in the assay with ATS95 was “inactive” throughout. For the same compound, the Potency entry with C2A, in the assay with CP185, with CP191, with CP192 and with CP194 was “inactive” throughout. The compound was called inactive with CP201.

On to `Clc1ccc(Nc2nnc(Cc3ccncc3)c3ccccc23)cc1`, for which the Z-AUC in assay [1] was 0.341 (inactive); in assay [1] (setting [4]), 0.338; in [1] (measured here: PEO4 Z-AUC) it was 0.325. The figures for the activity, negative = inhibition in [3] (setting [8]) and in assay [3] (setting [9]) were -16.8% (inactive) and -13.7% (inactive), respectively. Also, the Potency entry in the assay on 3D7, in the assay with ATS189, in the assay on ATS95, in the assay on C2A, with CP185 and in the assay on CP192 was “inactive” each time. Further, in the assay with CP194, the Potency result is “inactive”. The Potency in the assay on 7G8 was 10 µM (active). For the same compound, in the assay with CP201, the result was inactive.

On to `O=c1n(CCCN2CCN(c3cccc(Cl)c3)CC2)nc2ccccn12`, for which the results for the z-score in assay [2] (setting [5]), in [2] (setting [6]) and in assay [2] (setting [7]) were -0.148, 0.322 and 1.01, respectively. In addition, the activity, negative = inhibition in assay [3] (setting [10]) is -5.98% (inactive). Moreover, the Potency result with 3D7, in the assay with 7G8, with AA1029, with AS120, in the assay with ATS189 and with C2A was “inactive” each time. Further, the Potency result in the assay with CP185, with CP191, in the assay on CP192 and with CP194 was “inactive” in each case. Further, the call with CP201 was inactive.

For `Cc1cn[nH]c1`, the values for the Z-AUC in [1], in [1] (setting [4]) and in assay [1] (measured here: PEO4 Z-AUC) were 1.01 (inactive), 0.488 and 0.423, respectively. For the same compound, the activity, negative = inhibition in assay [3] (setting [8]) was 7.67% (inactive); in assay [3] (setting [9]), 14.9% (inactive). Besides, the Potency entry in the assay with 3D7, with 7G8, in the assay on AA1029, in the assay on AS120, in the assay with ATS189 and in the assay on ATS95 was “inactive” throughout. Further, the Potency result in the assay with C2A, in the assay with CP185, with CP191, with CP192 and with CP194 was “inactive” in each case. Further, in the assay on CP201, the compound was classed as inactive.

With `Nc1ccc(S(=O)(=O)Nc2ccnn2-c2ccccc2)cc1`, the z-score in assay [2] (setting [5]) came to 2.1; in assay [2] (setting [6]) it was 0.571; in assay [2] (setting [7]), 1.56. In addition, the activity, negative = inhibition in assay [3] (setting [10]) is -1.36% (inactive); in assay [3] (at 12.8 µM (top of the series), parasite line B) it was 3.8% (inactive). Further, the Potency entry with 3D7, in the assay on 7G8, in the assay on AA1029, in the assay on AS120, in the assay with ATS189 and with ATS95 was “inactive” throughout. Moreover, the Potency entry in the assay with C2A, with CP185, in the assay with CP191, with CP192 and in the assay on CP194 was “inactive” in each case. In addition, the compound was classed as inactive with CP201.

With `Cc1ccccc1C(OCCN(C)C)c1ccccc1` (centres undefined), the activity, negative = inhibition in [3] (setting [8]) is -3.11% (inactive); in assay [3] (setting [9]) it was 5.42% (inactive). Further, the Potency entry in the assay with 3D7, in the assay on CP191 and in the assay on CP192 was “inactive” in each case. Besides, the Potency in the assay on ATS95 is 8.91 µM (active).

Take `C[C@]12CC[C@H](O)CC1=CC[C@@H]1[C@H]2CC[C@]2(C)C(c3cccnc3)=CC[C@H]12`: the results for the z-score in assay [2] (setting [5]), in assay [2] (setting [6]) and in assay [2] (setting [7]) were 0.87, 0.84 and 0.924, respectively.

As for `CCOC(=O)C1=C[C@]2(CC)CCCN3CCc4c(n1c1ccccc41)[C@@H]32`, the Potency in the assay on 7G8 is 5.01 µM (active); in the assay on AA1029, 10 µM (active); in the assay on AS120, 8.91 µM (active); in the assay on ATS95, 12.6 µM (active).

Regarding `NCCCC(N)(C(=O)O)C(F)F` (centres undefined), the Z-AUC in assay [1] is 0.209 (inactive); in assay [1] (setting [4]), 0.253; in assay [1] (measured here: PEO4 Z-AUC), 1.05. Moreover, the figures for the activity, negative = inhibition in assay [3] (setting [8]) and in [3] (setting [9]) were 2.98% (inactive) and 4.55% (inactive), respectively. Moreover, the Potency entry in the assay with 3D7, in the assay on 7G8, in the assay on AA1029, in the assay on AS120, with ATS189 and in the assay with ATS95 was “inactive” throughout. Besides, the Potency result in the assay with C2A, in the assay with CP185, with CP191, in the assay with CP192 and in the assay on CP194 was “inactive” in each case. In the assay with CP201, the compound was classed as inactive.

Take `Nc1nc2ccc(OC(F)(F)F)cc2s1`: the Z-AUC is -0.346 (inactive) in assay [1], -0.387 in [1] (setting [4]) and 0.245 in assay [1] (measured here: PEO4 Z-AUC). Moreover, the Potency result in the assay with 3D7, with 7G8, in the assay with AA1029, with AS120, with ATS95 and in the assay on C2A was “inactive” each time. The Potency result with CP185, in the assay with CP192 and in the assay with CP194 was “inactive” in each case. For the same compound, the outcome with CP201 was inactive.

The record behind these values is PubChem BioAssay (NCATS).
